From PubChem BioAssay (NCATS)
Records with an inconclusive call do not appear. Activity calls are given as the source filed them. Calls come from the whole dose curve; as a rule, active = well fitted curve in either direction with a large enough effect (not every such curve was filed as active); inconclusive = small, poorly fitted or top-dose-only effect, or another doubt; inactive = flat fitted curve, though single readings scatter.

What follows are compounds tested against Mitogen-activated protein kinase 10 (Mus musculus) (UniProt Q61831) (assay: JNK3 AlphaScreen Assay (AID 530;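 note: kinase came from lysate of stimulated human HepG2 cells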)). Details: JNK3 lysate, c-Jun phosphorylation; series mostly up to 57.1 µM.
Text: NIH Chemical Genomics Center [NCGC]
NIH Molecular Libraries Screening Centers Network [MLSCN]
The c-jun N-terminal kinase (JNK) family are serine/threonine protein kinases that phosphorylate c-jun, a component of the transcription factor […] (AP-1). JNK kinases are members of the mitogen-activated protein kinase family including the extracellular regulated kinases and p38 kinases. Three JNK genes (JNK 1, 2, and 3) have been identified in humans so far. JNK1 and JNK2 have a broad distribution and JNK3 is primarily found in neuronal tissues and cardiac myocytes.
JNK3 has been under consideration as a target for the treatment of neurodegenerative disorders. […] JNK pathway is also involved in pathological process in a mouse model of Parkinson's disease (Xia et al., 2001).
Given these potential tissue distributions and links to neuroprotection, JNK3 inhibitors should provide useful investigational tools to study the role of this kinase in several diseases including, arthritis, stroke, myocardial infarction, ischemic injury and Parkinson's disease.
A homogeneous AlphaScreen is developed to measure the activity of JNK3. AlphaScreen is a two bead-based proximity-dependent chemical energy transfer luminescent assay platform. The phosphorylation of a biotinylated c-jun substrate by JNK3 can be detected with an antibody raised against phosphorylated c-jun. This process brings streptavidin donor beads and Protein-A acceptor beads to within a proximity range of <200 nm, and subsequently lead a chemical luminescent reaction upon exciting donor beads with 680 nm laser excitation light. Inhibition of JNK3 activity by small molecules and subsequent decrease in the antibody binding to biotinylated c-jun could attenuate or abolish this chemical luminescent reaction.
Yang DD, Kuan CY, Whitmarsh AJ, Rincon M, Zheng TS, Davis RJ, Rakic P and Flavell RA (1997) Absence of excitotoxicity-induced apoptosis in the hippocampus of mice lacking the Jnk3 gene. Nature 389:865-870. [PMID: 9349820]
Herdegen T, Claret FX, Kallunki T, Martin-Villalba A, Winter C, Hunter T, and Karin M (1998) Lasting N-terminal phosphorylation of c-Jun and activation of c-Jun N-terminal kinases after neuronal injury. J.Neurosci. 18:5124-5135. [PMID: 9651196]
Xia XG, Harding T, Weller M, Bieneman A, Uney JB and Schulz JB (2001) Gene transfer of the JNK interacting protein-1 protects dopaminergic neurons in the MPTP model of Parkinson's disease. Proc.Natl.Acad.Sci.U.S.A. 98:10433-10438.
NCGC Assay Protocol Summary:
GST-cJun (1-79) (Stratagene, La Jolla CA, #205145) was biotnylated by PerkinElmer (PerkinElmer-BioSignalInc. Montreal, Canada) and was detectable by the streptavidin Donor beads. Anti-(phospho)cJun (Ser73) antibody was from UpState (Charlottesvilles, VA, #06-659). JNK3-containing lysates were generated from HepG2 cells and pre-activated by interleukin1-beta and tumor necrosis factor alpha. All reagents were stored at -20 C before using. Phosphorylated biotinylated-GST-cJun was recognized by Anti-(phospho)cJun (Ser73) antibody and this process brings acceptor and donor beads together. Therefore JNK3 phosphorylation of cJun can be measured by Alpha reading by EnVision (PerkinElmer, Boston, MA).
The composition of kinase buffer was (in mM) 20 tris- HCl (pH 7.6) 10 MgCl2, 1 DTT, and 0.1 Na3VO4 and 0.01% Tween-20. Beads were diluted in detection buffer containing (in mM) 20 tris-HCl (pH 7.7), 20 NaCl and 80 EDTA and 0.3% BSA. The assay was performed at room temperature. All compounds were screened as titrations from 0.6 nM to 46 uM final concentration. The assay was performed in 1536-well format (white solid bottom and untreated) as follows:
Sequence,Parameter,Value,Description
1,Reagent,3 uL,Biotin-GST-cJun, Anti-(phospho)cJun and pre-activated JNK3-containing lysates
2,Compound,23 nL,Final concentration was 0.6nM to 46uM
3,Time,15 minutes,Room Temperature
4,Reagent,1 uL,ATP final concentration 10uM
6,Reagent,0.5 uL,2ng/well bead mixture
[…]

Row | Structure (SMILES) | outcome
1 | O=C(O)[C@H]1C[C@@H]1[C@H](NP(=O)(c1ccccc1)c1ccccc1)c1ccccc1 | inactive
2 | O=c1cccc2n1C[C@@H]1C[C@H]2CN2CCCC[C@H]12 | inactive
3 | O=C1C2(Cl)C3(Cl)C4(Cl)C(Cl)(Cl)C5(Cl)C3(Cl)C1(Cl)C5(Cl)C24Cl (stereo not given) | inactive
4 | O=C1C[C@@H]2OCC=C3CN4CC[C@]56c7ccccc7N1[C@H]5[C@@H]2[C@H]3C[C@@H]46 | inactive
5 | COC(=O)[C@@H]1C[C@@H]1[C@@H](NP(=O)(c1ccccc1)c1ccccc1)c1ccccc1 | inactive
6 | ClC1=C(Cl)C2(Cl)C3C(Cl)C(Cl)CC3C1(Cl)C2(Cl)Cl (stereo not given) | inactive
7 | [CH3][Hg][Cl] | inactive
8 | N#CSCSC#N | inactive
9 | C[C@@]12CCC[C@](C)(C(=O)O)[C@@H]1CCc1ccc(O)cc12 | inactive
10 | CCCCCCCCn1sccc1=O | inactive
11 | COC(=O)[C@@H]1C[C@H]1[C@@H](NP(=O)(c1ccccc1)c1ccccc1)c1ccccc1 | inactive
12 | COc1cc2c(cc1O)CCN[C@H]2C | inactive
13 | COC[C@H]1OC(=O)c2coc3c2[C@@]1(C)C1=C(C3=O)[C@H]2CCC(=O)[C@@]2(C)C[C@H]1OC(C)=O | inactive
14 | O=P(c1ccccc1)(c1ccccc1)N1CC2(CC2)CC(O)(c2ccccc2)C1 (stereo not given) | inactive
15 | CCCc1cc2c(n1Cc1cccc(Cl)c1)C(C)C1CN(C(=O)c3ccccc3)C(C)(C(=O)OC)C21 (stereo not given) | inactive
16 | C/C=C1\C[C@H](C)[C@](O)(CO)C(=O)OCC2=CCN3CC[C@@H](OC1=O)[C@@H]23 | inactive
17 | C=CCN1C[C@@H](C)N([C@H](c2ccc(C(=O)N(CC)CC)cc2)c2cccc(OC)c2)C[C@H]1C | inactive
18 | COc1cc2c(cc1O)-c1c(O)c(OC)cc3c1[C@H](C2)N(C)CC3 | inactive
19 | CC(C)n1cc2c3c(cccc31)[C@@H]1C[C@H](C(=O)O[C@@H](C)[C@H](C)O)CN(C)[C@H]1C2 | inactive
20 | CC[C@H](CO)NC(=O)[C@@H]1C=C2c3cccc4c3c(cn4C)C[C@@H]2N(C)C1 | inactive

Row | Structure (SMILES) | outcome
21 | C[C@H]1CC[C@]2(NC1)O[C@@H]1C[C@@H]3[C@@H]4CC=C5C[C@H](O)CC[C@@]5(C)[C@H]4CC[C@@]3(C)[C@H]1[C@@H]2C | inactive
22 | CCN(CC)c1ncnc2c1ncn2[C@@H]1O[C@@H](COP(=O)(O)OP(=O)(O)C(Br)(Br)P(=O)(O)O)[C@H](O)[C@H]1O | inactive
23 | CCCCCCCCCCCCCC(=O)O[C@H]1[C@@H](C)[C@@]2(O)[C@@H](C=C(CO)C[C@]3(O)C(=O)C(C)=C[C@@H]23)C2C(C)(C)[C@]21OC(C)=O (stereo not given in full) | inactive
24 | CNC(=O)[C@@H]1C[C@H]1[C@@H](NP(=O)(c1ccccc1)c1ccccc1)c1ccccc1 | inactive
25 | O=CN1C[C@H]2C[C@@H](C1)c1cccc(=O)n1C2 | inactive
26 | CCN1C[C@@]2(COC(=O)c3ccccc3N3C(=O)C[C@H](C)C3=O)CC[C@H](OC)[C@@]34[C@@H]5CC6[C@@H](OC)C[C@@](O)([C@H]5[C@H]6OC)C(O)([C@@H]13)[C@@H](OC)[C@H]24 | inactive
27 | CCN(CC)C(=O)N[C@H]1C[C@H]2c3cccc4[nH]cc(c34)C[C@@H]2N(C)C1 | inactive
28 | C[C@H]1C[C@@H](C)C(=O)[C@@H]([C@H](O)CC2CC(=O)NC(=O)C2)C1 | inactive
29 | O=c1cccc2n1C[C@H]1C[C@@H]2CN(CCO)C1 | inactive
30 | C[C@@H](Cc1ccc2c(c1)OC(C(=O)O)(C(=O)O)O2)NC[C@H](O)c1cccc(Cl)c1 | inactive
31 | CN1CCc2cc3c(cc2[C@@H]1[C@H]1OC(=O)c2c1ccc1c2OCO1)OCO3 | inactive
32 | CC[C@H]1CN2CC[C@@H]1C[C@@H]2[C@H](O)c1ccnc2ccccc12 | inactive
33 | CC[C@]1(O)C(=O)OCc2c1cc1n(c2=O)Cc2cc3ccccc3nc2-1 | inactive
34 | COC(=O)[C@]1(C)C[C@H]1[C@H](NP(=O)(c1ccccc1)c1ccccc1)c1ccccc1 | inactive
35 | c1ccc2ncccc2c1 | inactive
36 | CC(=O)[O-].CC(=O)[O-].O.O.[Cd+2] | inactive
37 | CCCC[N+]1(C)[C@@H]2CC(OC(=O)[C@@H](CO)c3ccccc3)C[C@H]1[C@H]1O[C@H]12 (stereo not given in full) | inactive
38 | C[C@@]1([C@@H](NP(=O)(c2ccccc2)c2ccccc2)c2ccccc2)C[C@H]1CCO | inactive
39 | C[C@@]12CC[C@H](O)C[C@@H]1CC[C@H]1[C@H]2C[C@@H](O)[C@]2(C)[C@@H](C3=CC(=O)OC3)CC[C@@]12O | inactive
40 | C#CCO | inactive
